# Results from PubChem BioAssay AID1259418 (Broad Institute, 2018).
# The whole screen tested about 3,400 compounds, of which about 840 (25%) were called active. Another 11% or so got no clear call; they are omitted. A selection follows. Results with a measured potency or affinity are listed apart. A number with no mark means an inactive call.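 How the source made its calls: active means fitted half-maximal concentration of signal decrease at or below twice the sample's top tested concentration; inconclusive means flat curve between -70 and -30 percent, or poor fit; inactive means flat within 30 percent, signal rise, or potency above limit.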
# Assay: T. gondii growth inhibition with IFN-gamma, dose response, cell-based, ME49Luc, HeLa, luciferase, 72 h (AID 1259418)
# Details: T. gondii ME49Luc in IFN-y HeLa, stronger effect = lower value, -100% = high-dose IFN-γ control wells; at 19.5 µM unless noted
row,Compound,max activity
1,COC(=O)c1ccc(NC(=O)Nc2ccc(-c3nc(-c4ccccc4)co3)cc2)cc1,75.7% [at 10 µM]
2,Cc1nc(CCNC(=O)C2CCN(C(=O)c3ccc(Br)o3)CC2)cs1,9.93% [at 5 µM]
3,Cc1ccc(-c2coc(-c3ccc(NC(=O)c4cccs4)cc3)n2)cc1,20.5% [at 0.35 µM]
4,COc1cc(NC(=O)Nc2ccc(-c3nc(-c4ccc(C)cc4)co3)cc2)cc(OC)c1OC,-16.6% [at 0.68 µM]
5,COc1cc(C(=O)Nc2ccc(-c3nc(-c4cc(C)ccc4C)co3)cc2)cc(OC)c1OC,-22.7% [at 0.16 µM]
6,Cc1ccc(C)c(-c2coc(-c3ccc(NC(=O)c4cccs4)cc3)n2)c1,62.5%
7,COC[C@H]1CN(C)C[C@]12CCN(C(=O)c1cc3ccccc3s1)C2,13.1%
8,COc1ccccc1-c1nc(C)c(-c2ccc(SCC(=O)OCc3ccccc3)nn2)s1,8.29% [at 10 µM]
9,Cc1oc(-c2cccc(Cl)c2)nc1CSc1nc2c(c(=O)[nH]1)CN(Cc1ccc(F)cc1)CC2,15.7%
10,Cc1cccc(C)c1NC(=O)CN1CCC2(CC1)N=C(c1ccc(F)cc1)C(=O)N2,10% [at 1.35 µM]
11,Cc1nc(OCC(=O)Nc2cccc(Cl)c2C)c2ccccc2n1,33.5% [at 0.16 µM]
12,COc1ccc(CNC(=O)CC2N=C3c4ccccc4N=C(SCc4cccc(F)c4)N3C2=O)cc1 (stereo not given),12.5% [at 1.35 µM]
13,COc1ccc(CNC(=O)CC2N=C3c4ccccc4N=C(SCc4ccccc4F)N3C2=O)cc1 (stereo not given),17.8% [at 10 µM]
14,COc1ccc(CNC(=O)CCC2N=C3c4ccccc4N=C(SCc4ccc(C)cc4)N3C2=O)cc1 (stereo not given),16.4% [at 1.35 µM]
15,CCCCNC(=O)CC1N=C2c3ccccc3N=C(SCc3ccc(F)cc3)N2C1=O (stereo not given),8.45% [at 2.6 µM]
16,COc1ccc(CNC(=O)CC2N=C3c4ccccc4N=C(SCc4ccc(C)cc4C)N3C2=O)cc1 (stereo not given),-42%
17,Cc1ccc(CSC2=Nc3ccccc3C3=NC(CC(=O)NCc4ccc(F)cc4)C(=O)N23)cc1 (stereo not given),13.6% [at 1.35 µM]
18,CCOc1ccccc1-c1nc(CSc2nc3c(c(=O)[nH]2)CN(Cc2ccccc2)CC3)c(C)o1,18.7%
19,O=C1CCc2cc(NC(=O)C3CCC3)ccc2N1,-4.89% [at 0.68 µM]
20,CCC(=O)N1CCC2(CC1)Nc1cc(F)ccc1-n1cccc12,8.79% [at 0.68 µM]
